“And” between values parts separate entries of the source, which are not always exact repeats. Equal entries are not always repeated. Results filed as inconclusive are left out. The source made the active and inactive calls. Unless noted, calls come from the whole dose curve.

A short description of test [1]: qHTS for Inhibitors of ATXN expression: Validation (AID 588378; active = well fitted curve in the direction sought with a large enough effect; an effect the other way counts as inactive or inconclusive; note: series mostly up to about 57 µM; % is set by controls: 0 for no effect and ±100 for the full control effect; nearly all actives have a fitted effect of over 75% in size). In short, it runs like this: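 Validation of ATXN2 expression inhibitors uses a cell-based luciferase fusion reporter in HEK293 cells, with 24 h compound exposure and paired viability (fluorescence) and reporter (luminescence) end-point reads.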
Test [2] deals with Estrogen receptor (Homo sapiens) (UniProt P03372). Kind of test: qHTS assay for small molecule antagonists of estrogen receptor alpha signaling (AID 588513; active = well fitted curve in the direction sought with a large enough effect in the signal ratio, with a control signal flat, not every such curve was filed as active; the % refers to the signal ratio; note: % is set by controls: 0 for no effect and ±100 for the full control effect). The method in brief: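 Cells were plated at 5000/well and incubated 4 h at 37 C. Compounds were added as 1:2 dilution series, duplicates. 17-beta-estradiol (0.5nM final) was added for 18 h before CCF4 detection.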
Test [3] shares this target. Kind of test: qHTS assay for small molecule agonists of estrogen receptor alpha signaling (AID 588514).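 Note: 0% = vehicle only and 100% = reference agonist; nearly all actives have a fitted effect of over 70% in size.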 In short, it runs like this: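 EC50 and efficacy came from Hill fits of beta-lactamase reporter signal (CCF4 dye, 2 h at room temperature) scaled between DMSO and 20 nM 17-beta-estradiol. Agonist mode: HEK293 ER-alpha-UAS-bla cells in charcoal/dextran-stripped serum medium, 18 h compound exposure at 37 C.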

For test [4], the target named is Androgen receptor (Homo sapiens) (UniProt P10275). Kind of test: qHTS assay for small molecule agonists of androgen receptor signaling (AID 588515; active = well fitted curve in the direction sought with a large enough effect in the signal ratio, with a control signal flat; the % refers to the signal ratio; note: % is set by controls: 0 for no effect and ±100 for the full control effect). To be noted: AR-UAS-bla HEK293, beta-lactamase ratio, agonist 16 h; stronger effect = higher value. In short, it runs like this:
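Stimulation of an AR-responsive β-lactamase reporter in GripTite HEK293 cells was measured after 16 h compound exposure at 37 °C, via CCF4 fluorescence after 2 h RT. EC50 from Hill fits, normalized to R1881 at 30 nM.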

Test [5] has the same target. Briefly: qHTS assay for small molecule antagonists of androgen receptor signaling (AID 588516; active = well fitted curve in the direction sought with a large enough effect in the signal ratio, with a control signal flat, not every such curve was filed as active; the % refers to the signal ratio; note: % is set by controls: 0 for no effect and ±100 for the full control effect). In short, it runs like this: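 Antagonist-mode qHTS: inhibition of R1881 (10 nM)-driven beta-lactamase expression in GripTite HEK 293 cells is measured after 16 h; values are Hill-derived IC50s normalized between R1881 and DMSO wells.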
In test [6] the target is Bile acid receptor (Homo sapiens) (UniProt Q96RI1). Briefly: qHTS assay for small molecule agonists of farnesoid X receptor signaling (AID 588527).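 Note: series mostly up to about 77 µM; 0% = vehicle basal and 100% = reference agonist.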 The conditions noted are these: HEK293T FXR-UAS-bla, beta-lactamase ratio, 16 h; stronger effect = higher value. In short, it runs like this:
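Agonist-mode beta-lactamase reporter in GeneBLAzer FXR-UAS-bla HEK293T cells, titration up to 92 uM, 16 h exposure at 37 C, CCF4 fluorescence. Response scaled to DMSO (0%) and 100 uM chenodeoxycholic acid (100%), then Hill-fitted for EC50 and efficacy.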

Test [7] deals with Glucocorticoid receptor (Homo sapiens) (UniProt P04150). Briefly: qHTS assay for small molecule agonists of glucocorticoid receptor signaling (AID 588532; active = well fitted curve in the direction sought with a large enough effect in the signal ratio, with a control signal flat; the % refers to the signal ratio;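 note: 100% = dexamethasone at 0.1 µM and 0% = DMSO only wells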). To be noted: HeLa MMTV-bla, beta-lactamase ratio, agonist, 18 h; stronger effect = higher value; percent of dexamethasone control, DMSO zero. The method in brief: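 Cells were plated and rested 3-5 h at 37 C, compounds were added in titration and incubated 18 h, then CCF4 substrate was loaded for 2 h at RT before reading blue/green fluorescence. EC50 came from Hill-equation fitting.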
Chain of Glucocorticoid receptor (Homo sapiens) (P04150 whole entry, looked up): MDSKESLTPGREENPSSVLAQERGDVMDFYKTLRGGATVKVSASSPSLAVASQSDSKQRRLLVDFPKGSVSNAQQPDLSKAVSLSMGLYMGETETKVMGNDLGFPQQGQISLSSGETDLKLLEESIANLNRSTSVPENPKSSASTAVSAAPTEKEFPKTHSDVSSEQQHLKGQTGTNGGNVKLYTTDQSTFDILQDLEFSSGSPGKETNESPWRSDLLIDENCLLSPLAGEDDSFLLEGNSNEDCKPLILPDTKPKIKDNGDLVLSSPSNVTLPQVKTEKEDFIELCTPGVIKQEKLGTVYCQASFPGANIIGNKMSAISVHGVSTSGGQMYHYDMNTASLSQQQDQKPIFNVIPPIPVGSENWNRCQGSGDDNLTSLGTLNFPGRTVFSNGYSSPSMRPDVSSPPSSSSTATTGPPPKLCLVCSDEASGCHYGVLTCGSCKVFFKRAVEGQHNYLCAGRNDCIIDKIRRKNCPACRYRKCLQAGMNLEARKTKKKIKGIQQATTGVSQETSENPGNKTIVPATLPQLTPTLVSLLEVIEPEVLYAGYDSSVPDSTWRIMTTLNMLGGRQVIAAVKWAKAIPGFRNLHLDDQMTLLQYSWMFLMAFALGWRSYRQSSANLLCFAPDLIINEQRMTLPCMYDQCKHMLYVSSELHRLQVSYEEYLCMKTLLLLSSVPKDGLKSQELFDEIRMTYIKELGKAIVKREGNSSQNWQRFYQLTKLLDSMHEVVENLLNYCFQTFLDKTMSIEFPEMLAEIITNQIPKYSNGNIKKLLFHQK

Test [8] addresses Peroxisome proliferator-activated receptor delta (Homo sapiens) (UniProt Q03181). Kind of test: qHTS assay for small molecule agonists of peroxisome proliferator-activated receptor delta signaling (AID 588534).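 Note: 0% = DMSO basal wells and 100% = positive control agonist at 10 µM.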 The method in brief: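 Agonist-mode beta-lactamase reporter readout (CCF4 dye, 2 h at RT) after 18 h at 37 °C exposure to a titration; Hill-equation fitting gave EC50 and maximal response.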

Test [9] is described as follows: qHTS assay for small molecule antagonists of peroxisome proliferator-activated receptor delta signaling (AID 588535; active = well fitted inhibition curve with a large enough effect in the signal ratio, with a control signal flat, not every such curve was filed as active; the % refers to the signal ratio;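 for max response: cells co-treated with a PPAR-delta agonist as stimulator during compound exposure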). To be noted: HEK293T PPARd-UAS-bla, beta-lactamase FRET ratio, 18 h; 460 nm channel. In short, it runs like this: (§1)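 Fluorescence from CCF4-loaded GeneBLAzer PPAR-delta-UAS-bla HEK293T cells (2 hrs RT loading) quantified reporter inhibition after an 18 hr, 37 C compound exposure across a titration.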

The target of test [10] is Peroxisome proliferator-activated receptor delta (Homo sapiens) (UniProt Q03181). The description is as above. The method in brief: as §1
Chain of Peroxisome proliferator-activated receptor delta (Homo sapiens) (Q03181 whole entry, looked up): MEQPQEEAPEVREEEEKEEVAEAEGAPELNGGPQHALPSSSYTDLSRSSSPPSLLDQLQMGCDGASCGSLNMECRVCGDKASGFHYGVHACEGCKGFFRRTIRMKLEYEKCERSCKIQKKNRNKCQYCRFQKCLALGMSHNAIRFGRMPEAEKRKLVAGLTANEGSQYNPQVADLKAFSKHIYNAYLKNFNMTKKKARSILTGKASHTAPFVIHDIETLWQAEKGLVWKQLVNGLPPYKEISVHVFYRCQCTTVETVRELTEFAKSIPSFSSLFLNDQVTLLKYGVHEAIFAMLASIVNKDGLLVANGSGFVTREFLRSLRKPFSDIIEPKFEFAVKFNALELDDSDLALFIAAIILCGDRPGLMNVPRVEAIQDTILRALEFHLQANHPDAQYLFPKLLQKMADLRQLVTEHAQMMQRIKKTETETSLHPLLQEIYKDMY
The target of test [11] is Peroxisome proliferator-activated receptor gamma (Homo sapiens) (UniProt P37231). Briefly: qHTS assay for small molecule agonists of peroxisome proliferator-activated receptor gamma signaling (AID 588536; active = well fitted curve in the direction sought with a large enough effect in the signal ratio, with a control signal flat, not every such curve was filed as active; the % refers to the signal ratio;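 note: 0% = DMSO basal wells and 100% = rosiglitazone at 2 µM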). In short, it runs like this:
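This is an agonist-mode beta-lactamase reporter assay in HEK293 PPAR-gamma-UAS-bla cells with 1% charcoal/dextran FBS. Compound titrations ran 16 h at 37 C before CCF4 detection. EC50 and efficacy are Hill fits scaled to 2 uM rosiglitazone (100%) and DMSO basal.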

For test [12] the target is unchanged. Kind of test: qHTS assay for small molecule antagonists of peroxisome proliferator-activated receptor gamma signaling (AID 588537; active = well fitted inhibition curve with a large enough effect in the signal ratio, with a control signal flat, not every such curve was filed as active; the % refers to the signal ratio;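 note: reporter cells co-stimulated with 50 nM rosiglitazone agonist during compound treatment; % of control where 0% means no effect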). The method in brief:
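Fluorescence at 460 and 530 nm (405 nm excitation) reported beta-lactamase cleavage of CCF4 after 2 h room-temperature loading. HEK293 reporter cells in 1% charcoal/dextran-treated FBS had received compound and rosiglitazone for 16 h.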

The target in test [13] is Vitamin D3 receptor (Homo sapiens) (UniProt P11473). Briefly: qHTS assay for small molecule antagonists of vitamin D receptor signaling (AID 588541).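 Note: receptor activated by calcitriol during compound treatment; series mostly up to about 77 µM; % is set by controls: 0 for no effect and ±100 for the full control effect.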 The method in brief:
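VDR-UAS-bla HEK293T cells in 2% charcoal-stripped FBS were stimulated with 1-alpha,25-dihydroxyvitamin D3 (3 nM final) plus compound for 16 h at 37 C. The beta-lactamase CCF4 readout was normalized to 50 nM agonist and DMSO, and Hill fits gave IC50.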

Test [14] shares this target. Kind of test: qHTS assay for small molecule agonists of vitamin D receptor signaling (AID 588543).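 Note: 0% = DMSO basal and 100% = reference agonist control.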 In short, it runs like this: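 qHTS in agonist mode: compound titrations stimulate a VDR-driven β-lactamase reporter in HEK293T cells over 16 h at 37 °C. Response normalized to 50 nM 1α,25-dihydroxyvitamin D3 = 100%, DMSO = 0%; Hill fitting gives EC50 and maximal response.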

A short description of test [15]: qHTS assay for small molecule agonists of retinoid X receptor alpha signaling (AID 588544).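 For activation: 0% = DMSO basal wells and 100% = reference agonist.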 The conditions noted are these: HEK293T RXRa-UAS-bla, beta-lactamase reporter, 18 h; 530 nm emission.
The target of test [16] is Retinoic acid receptor RXR-alpha (Homo sapiens) (UniProt P19793). The description is as above.
Chain of Retinoic acid receptor RXR-alpha (Homo sapiens) (P19793 whole entry, looked up): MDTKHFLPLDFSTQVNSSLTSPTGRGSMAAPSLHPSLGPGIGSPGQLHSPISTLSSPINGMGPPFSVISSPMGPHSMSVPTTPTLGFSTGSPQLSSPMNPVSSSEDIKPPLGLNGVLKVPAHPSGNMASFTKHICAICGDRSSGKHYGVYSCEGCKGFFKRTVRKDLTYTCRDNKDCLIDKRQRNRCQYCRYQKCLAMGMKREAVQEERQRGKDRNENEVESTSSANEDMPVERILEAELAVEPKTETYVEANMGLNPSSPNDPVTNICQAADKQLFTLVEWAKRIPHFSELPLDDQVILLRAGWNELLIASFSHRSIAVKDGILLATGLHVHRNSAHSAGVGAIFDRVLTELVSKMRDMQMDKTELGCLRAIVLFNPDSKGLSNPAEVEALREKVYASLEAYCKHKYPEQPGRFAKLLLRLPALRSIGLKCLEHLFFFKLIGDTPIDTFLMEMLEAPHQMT
Test [17] deals with Thyroid hormone receptor beta (Homo sapiens) (UniProt P10828). Briefly: qHTS assay for small molecule agonists of thyroid hormone receptor beta signaling (AID 588545). In short, it runs like this:
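HEK 293 TR-UAS-bla; agonist mode; 18 hrs, 37 C; CCF4, ex 405/em 460 and 530 nm; norm. T3 10 nM = 100%, DMSO = 0%; Hill fit → EC50, efficacy.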

A short description of test [18]: qHTS assay for small molecule antagonists of retinoid X receptor alpha signaling (AID 588546). To be noted: HEK293T RXRa-UAS-bla, beta-lactamase ratio, antagonist mode; measured here: W530 green channel, cytotoxicity proxy. The method in brief: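 Beta-lactamase reporter inhibition, read as CCF4 fluorescence ratio (ex 405, em 460/530 nm) after 2 h at RT. HEK293T UAS-bla cells, 2500/well, were stimulated with 9-cis-RA at 500 or 100 nM final alongside test compound for 18 h at 37 C.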

Test [19] addresses DNA dC->dU-editing enzyme APOBEC-3G (Homo sapiens) (UniProt Q9HC16). Briefly: qHTS for inhibitors of Vif-A3G interactions: Validation (AID 588379; active = well fitted curve in the direction sought with a large enough effect; an effect the other way counts as inactive or inconclusive; note: 0% is about no effect). The method in brief:
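Yellow fluorescence (Ex 488, Em 500-530) of Vif-coexpressing HeLa A3G-eYFP cells, scanned by Acumen cytometer, reports blocked A3G degradation. Cells plated at 700/well overnight at 37 deg C before compound addition, then a further overnight compound incubation at 37 deg C.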

The target of test [20] is Bile acid receptor (Homo sapiens) (UniProt Q96RI1). Kind of test: qHTS assay for small molecule antagonists of farnesoid X receptor signaling (AID 588526). Note: % is set by controls: 0 for no effect and ±100 for the full control effect. The method in brief: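 Antagonist mode: titrated compounds tested against chenodeoxycholic acid stimulation (normalized to 50 uM CDCA and DMSO) in GeneBLAzer HEK293T cells for 16 h. Beta-lactamase read by CCF4 fluorescence; IC50 from Hill fits.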
Chain of Bile acid receptor (Homo sapiens) (Q96RI1 whole entry, looked up): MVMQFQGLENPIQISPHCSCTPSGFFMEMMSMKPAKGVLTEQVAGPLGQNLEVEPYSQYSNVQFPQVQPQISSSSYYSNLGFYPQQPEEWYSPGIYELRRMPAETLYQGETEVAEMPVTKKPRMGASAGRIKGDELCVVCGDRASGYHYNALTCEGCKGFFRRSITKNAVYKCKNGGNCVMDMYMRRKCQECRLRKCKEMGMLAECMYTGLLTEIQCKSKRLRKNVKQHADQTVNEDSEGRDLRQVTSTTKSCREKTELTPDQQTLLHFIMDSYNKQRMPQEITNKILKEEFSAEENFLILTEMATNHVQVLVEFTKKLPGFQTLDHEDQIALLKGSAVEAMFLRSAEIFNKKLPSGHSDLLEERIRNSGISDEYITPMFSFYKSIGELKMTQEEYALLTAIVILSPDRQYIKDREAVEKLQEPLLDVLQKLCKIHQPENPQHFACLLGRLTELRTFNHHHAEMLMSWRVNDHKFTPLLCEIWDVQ

Chain of Androgen receptor (Homo sapiens) (P10275 whole entry, looked up): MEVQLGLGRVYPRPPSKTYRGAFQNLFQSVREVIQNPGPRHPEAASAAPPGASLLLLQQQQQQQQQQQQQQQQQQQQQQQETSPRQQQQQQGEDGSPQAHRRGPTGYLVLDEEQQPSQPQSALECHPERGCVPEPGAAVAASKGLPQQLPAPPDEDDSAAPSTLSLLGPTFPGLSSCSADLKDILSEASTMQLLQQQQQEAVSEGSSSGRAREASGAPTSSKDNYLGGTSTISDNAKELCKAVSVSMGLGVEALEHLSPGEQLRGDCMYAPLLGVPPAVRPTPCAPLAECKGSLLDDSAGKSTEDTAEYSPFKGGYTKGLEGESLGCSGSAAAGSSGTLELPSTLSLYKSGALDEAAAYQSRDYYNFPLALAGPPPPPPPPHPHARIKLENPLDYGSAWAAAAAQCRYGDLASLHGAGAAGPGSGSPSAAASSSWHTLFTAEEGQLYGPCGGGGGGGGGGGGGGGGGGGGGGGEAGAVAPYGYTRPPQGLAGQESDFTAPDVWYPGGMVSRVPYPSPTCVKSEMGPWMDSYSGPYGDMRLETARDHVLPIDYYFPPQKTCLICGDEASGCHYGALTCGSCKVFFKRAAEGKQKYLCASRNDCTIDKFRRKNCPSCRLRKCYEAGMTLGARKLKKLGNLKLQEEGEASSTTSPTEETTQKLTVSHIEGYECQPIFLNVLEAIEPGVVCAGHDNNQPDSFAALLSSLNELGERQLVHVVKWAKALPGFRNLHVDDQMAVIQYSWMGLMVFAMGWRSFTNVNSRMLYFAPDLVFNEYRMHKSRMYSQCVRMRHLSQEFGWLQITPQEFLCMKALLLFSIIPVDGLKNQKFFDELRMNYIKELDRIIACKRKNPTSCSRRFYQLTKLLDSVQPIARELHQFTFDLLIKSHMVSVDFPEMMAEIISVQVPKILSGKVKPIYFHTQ
Chain of DNA dC->dU-editing enzyme APOBEC-3G (Homo sapiens) (Q9HC16 whole entry, looked up): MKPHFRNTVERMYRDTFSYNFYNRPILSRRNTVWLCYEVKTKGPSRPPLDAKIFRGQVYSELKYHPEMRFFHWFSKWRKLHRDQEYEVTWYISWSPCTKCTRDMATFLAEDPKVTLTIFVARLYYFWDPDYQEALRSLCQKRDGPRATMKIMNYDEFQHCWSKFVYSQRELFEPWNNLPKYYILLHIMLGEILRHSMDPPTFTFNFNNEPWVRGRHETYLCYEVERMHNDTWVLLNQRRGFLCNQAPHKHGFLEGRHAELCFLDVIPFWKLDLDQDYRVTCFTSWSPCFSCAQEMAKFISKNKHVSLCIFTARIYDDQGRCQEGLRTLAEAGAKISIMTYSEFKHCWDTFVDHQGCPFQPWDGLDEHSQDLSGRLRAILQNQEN
Chain of Peroxisome proliferator-activated receptor gamma (Homo sapiens) (P37231 whole entry, looked up): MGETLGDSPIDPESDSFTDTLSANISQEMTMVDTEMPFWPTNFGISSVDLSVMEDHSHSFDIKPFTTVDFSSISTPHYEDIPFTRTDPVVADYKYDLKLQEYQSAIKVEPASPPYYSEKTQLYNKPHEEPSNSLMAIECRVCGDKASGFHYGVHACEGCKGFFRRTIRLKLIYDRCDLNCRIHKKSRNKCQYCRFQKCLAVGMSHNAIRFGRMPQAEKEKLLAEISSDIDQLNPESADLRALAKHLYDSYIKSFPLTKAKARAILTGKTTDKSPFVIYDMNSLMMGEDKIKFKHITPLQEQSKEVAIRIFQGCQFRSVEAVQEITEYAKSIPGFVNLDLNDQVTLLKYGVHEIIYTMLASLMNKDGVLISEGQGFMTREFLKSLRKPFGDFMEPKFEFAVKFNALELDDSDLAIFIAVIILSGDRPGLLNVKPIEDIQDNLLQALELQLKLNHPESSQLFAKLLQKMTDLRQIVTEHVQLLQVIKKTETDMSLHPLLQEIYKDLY
Chain of Thyroid hormone receptor beta (Homo sapiens) (P10828 whole entry, looked up): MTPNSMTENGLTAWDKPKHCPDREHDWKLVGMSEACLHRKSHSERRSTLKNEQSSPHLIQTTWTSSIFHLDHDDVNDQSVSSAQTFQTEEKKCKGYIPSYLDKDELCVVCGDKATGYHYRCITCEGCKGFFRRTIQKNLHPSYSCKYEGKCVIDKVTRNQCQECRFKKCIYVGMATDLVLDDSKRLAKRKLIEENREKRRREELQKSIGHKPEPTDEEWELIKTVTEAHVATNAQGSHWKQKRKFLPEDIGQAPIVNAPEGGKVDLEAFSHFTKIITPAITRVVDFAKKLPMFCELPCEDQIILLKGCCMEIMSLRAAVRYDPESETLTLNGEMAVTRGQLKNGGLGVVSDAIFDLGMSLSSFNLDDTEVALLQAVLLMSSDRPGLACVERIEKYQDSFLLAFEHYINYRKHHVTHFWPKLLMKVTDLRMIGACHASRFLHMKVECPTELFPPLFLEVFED
Chain of Vitamin D3 receptor (Homo sapiens) (P11473 whole entry, looked up): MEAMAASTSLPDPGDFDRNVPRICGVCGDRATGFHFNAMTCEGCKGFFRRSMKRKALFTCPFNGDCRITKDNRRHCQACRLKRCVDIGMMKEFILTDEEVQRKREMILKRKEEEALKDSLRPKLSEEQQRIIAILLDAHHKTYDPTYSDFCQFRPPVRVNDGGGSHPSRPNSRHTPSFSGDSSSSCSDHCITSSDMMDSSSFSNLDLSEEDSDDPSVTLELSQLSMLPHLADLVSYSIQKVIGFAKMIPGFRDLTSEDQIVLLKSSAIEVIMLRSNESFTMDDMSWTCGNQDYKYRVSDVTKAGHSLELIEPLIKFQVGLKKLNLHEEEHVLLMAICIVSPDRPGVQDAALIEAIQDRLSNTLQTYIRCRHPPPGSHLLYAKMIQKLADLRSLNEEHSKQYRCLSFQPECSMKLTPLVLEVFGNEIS

In the case of `O=C(N[C@H]1CN2CCC1CC2)c1ccc(Cl)cc1`, in [1], the Potency result is “inactive”.

`NC(CCP(=O)(O)O)C(=O)O` (stereo not given): the Potency result in test [1] is “inactive”.

Regarding `CCCN1CCO[C@@H]2c3cc(O)ccc3OC[C@H]21`, the Potency result in test [1] was “inactive”.

As for `CCCN1CCC[C@H](c2cccc(O)c2)C1`, the Potency entry in [1] is “inactive”.

In the case of `NC(N)=NOCCC(N)C(=O)O` (stereo not given), in test [1], the Potency result is “inactive”.

As for `Oc1ccc2c3c1O[C@H]1c4[nH]c5c(c4C[C@@]4(O)[C@@H](C2)N(CC2CC2)CC[C@]314)C[C@@]1(O)[C@H]2Cc3ccc(O)c4c3[C@@]1(CCN2CC1CC1)[C@H]5O4`, the Potency result in test [1] was “inactive”.

For `NCCc1c[nH]c2ccccc12`, the Potency result in test [1] is “inactive”.

As for `CC(C)Oc1cccnc1N(C)C1CCN(Cc2ccccc2)CC1`, in test [1], the Potency entry is “inactive”.

As to `c1cc2ccc3cccc4ccc(c1)c2c34`, the Potency result in test [2], in test [5], in test [10], in test [12], in test [13] and in test [16] was “inactive” each time. In addition, the compound was called inactive in test [3], in test [8], in [11], in test [14] and in [17]. Moreover, the activation in test [4] was 11.6% (inactive) and 8.44% (inactive); in test [6], -4.41% (inactive) and -1.09% (inactive); in test [7] it was 1.46% (inactive) and -7.46% (inactive). The max response in test [9] is 50.8% and 2.37%; in [15] it was -6.58% and -8.62%; in [18] it was -9.93% and -1.15%.

For the compound `c1ccc2sc(C3(N4CCCCC4)CCCCC3)cc2c1`, the Potency entry in test [1] was “inactive”. Also, the outcome in test [19] was inactive.

For the compound `C[C@@H](N)Cc1cnc[nH]1`, in [1], the Potency result was “inactive”. For the same compound, the call in test [19] was inactive.

`Cc1nc(-c2ccc(-c3ccc(C(=O)N4CCc5cc6c(cc54)C4(CCN(C)CC4)CO6)cc3)c(C)c2)no1`: the outcome in test [19] was inactive.

As for `CCCN(CCC)[C@@H]1CCc2ccc(O)cc2C1`, in [1], the Potency entry was “inactive”. Moreover, the call in test [19] was inactive.

For the compound `O=[N+]([O-])/N=C1\NCCN1Cc1ccc(Cl)nc1`, the Potency entry in test [2], in test [5], in test [12], in test [13] and in [16] was “inactive” in each case. For the same compound, the result in [3], in [20], in test [11] and in [17] was inactive. The figures for the activation in [4], in test [6] and in test [7] were 8.09% (inactive), 1.01% (inactive) and 6.65% (inactive), respectively. Also, the max response in test [15] was -17.3%; in test [18] it was -10.6%.

Turning to `COc1ccc(C(=O)c2c(C)n(CCN3CCOCC3)c3cc(I)ccc23)cc1`, in [19], the compound was classed as inactive.

As to `O=c1cccc2n1CC1CNC[C@H]2C1`, the result in test [19] was inactive.

Take `CCCCc1ccc(C(=O)O)nc1`: the Potency entry in test [1] was “inactive”. In addition, the outcome in test [19] was inactive.

Consider `NC(=NCCC[C@H](N)C(=O)O)N[N+](=O)[O-]`, for which the Potency result in test [1] is “inactive”. Further, in [19], the compound was classed as inactive.

`c1ccc(CCCN2CCN(CCOC(c3ccccc3)c3ccccc3)CC2)cc1`: the outcome in test [19] was inactive.

For the compound `CCCN1CCO[C@@H]2c3cc(O)ccc3OC[C@@H]21`, in test [19], the outcome was inactive.

With `CNCCc1c[nH]c2ccc(O)cc12`, the Potency result in test [1] was “inactive”. The call in [19] was inactive.

In the case of `C=CC(=O)NCNC(=O)C=C`, the Potency entry in test [2], in [5], in test [10], in test [12], in [13] and in [16] was “inactive” throughout. In addition, the compound was called inactive in [3], in test [11] and in test [14]. Further, the activation is 20.4% (inactive) and 9.02% (inactive) in test [4]; 4.39% (inactive) and -21.1% (inactive) in test [7]. In addition, the max response in [9] is -23.6%; in test [15], 1.23% and 0.699%; in [18], -7% and 1.5%.

In the case of `CCOC(=O)c1cncn1[C@H](C)c1ccccc1`, the outcome in test [19] was inactive.

On to `O=C(O)COc1nc(Cl)c(Cl)cc1Cl`, for which the Potency result in [2], in test [10] and in [13] was “inactive” throughout. For the same compound, the compound was called inactive in test [3], in test [20] and in test [17]. Further, the results for the activation in test [6] and in [7] were -0.709% (inactive) and -16% (inactive), respectively. Besides, the figures for the max response in test [9] and in test [18] were 110% and 0.628%, respectively.

For the compound `Cc1cc(O)ccc1Cl`, the Potency result in test [2], in [10], in test [12], in test [13] and in test [16] was “inactive” in each case. For the same compound, the call in [3], in test [20], in [11], in test [14] and in test [17] was inactive. For the same compound, the activation in test [6] was 1.93% (inactive). In addition, the max response in [9] was 44.7%; in test [15], -6.7%; in [18], 3.81%.

(Values after PubChem BioAssay (NCATS).)
